Our source for the growth inhibition, inhibition and outcome values is PubChem BioAssay.

A short description of experiment [1]: antimalarial activity against Dd2 strain (AID 2302;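 active = growth inhibition above 50% at the single 2 µM test dose, taken to imply half-maximal potency below 2 µM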;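 also: 0% = DMSO untreated growth and 100% = chloroquine plus artemisinin killed control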). As to conditions: P. falciparum Dd2 in RBCs, LDH growth readout, 72 h; at 2 µM; active compounds read high.
Experiment [2] can be described thus: HepG2 cytotoxicity, primary screen, cytotoxicity control for P. falciparum antimalarial project, cell-based, ATP luminescence (AID 2303;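 active = inhibition above 50%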;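 also: 0% = DMSO wells and 100% = digitonin-killed cells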). The note with it: HepG2 viability, 24-48 h, at 10 µM, active compounds read high.
Experiment [3] has as its target L-lactate dehydrogenase (Plasmodium falciparum (isolate CDC / Honduras)) (UniProt Q27743). In words: PfLDH activity inhibition – cell lysate, 3D7 strain, counter-screen for P. falciparum growth inhibition project (AID 2304).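 Also: 0% = vehicle and 100% = reference inhibitor.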 The note with it: P. falciparum 3D7 crude extract, LDH APAD/NBT absorbance; at 2 µM; active compounds read high. For orientation: The purpose of a counterscreen is to sort out artefacts and off-target activity.

A short description of experiment [4]: inhibition of 3D7 malaria parasite growth – strain 3D7 (AID 2306).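 Also: 0% = DMSO wells and 100% = chloroquine plus artemisinin control wells.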 As to conditions: P. falciparum 3D7 erythrocytic growth, LDH absorbance, 72 h; at 2 µM; active compounds read high.
Experiment [5] has as its target Calcium-dependent protein kinase 1 (Plasmodium falciparum (isolate 3D7)) (UniProt P62344). In words: PfCDPK1 kinase inhibitors, biochemical, TCAMS library (AID 1159585; cut-off not given, nearly all actives have IC50 up to about 0.98 µM;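 also: inhibitors leave more ATP so luminescence rises with inhibition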). The note with it: recombinant PfCDPK1, Kinase-Glo ATP depletion luminescence.
The target of experiment [6] is Plasmodium falciparum protein kinase 6 (PK6, PF3D7_1337100) (UniProt Q8IDW1). In words: PfPK6 kinase inhibitors, biochemical, TCAMS library (AID 1159586). As to conditions: recombinant PfPK6, Kinase-Glo ATP depletion luminescence. For orientation: In Kinase-Glo more light means more ATP remaining.
Experiment [7] has as its target Protein kinase 7 (PK7), Plasmodium falciparum 3D7 (PF3D7_0213400) (UniProt Q7YTF7). In words: inhibition of Plasmodium PK7 catalytic activity – biochemical, TCAMS antimalarial set, Kinase-Glo luminescence (AID 1159587). The note with it: recombinant PfPK7, Kinase-Glo ATP depletion luminescence.
Experiment [8] deals with Calcium-dependent protein kinase 4 (Plasmodium falciparum (isolate 3D7)) (UniProt Q8IBS5). Briefly: PfCDPK4 kinase inhibitors, biochemical, TCAMS library (AID 1159588; cut-off not given, nearly all actives have IC50 up to about 0.91 µM). As to conditions: recombinant PfCDPK4, Kinase-Glo ATP depletion luminescence.

Values without a mark were called inactive. For some of these results: Entries with a potency or affinity are not part of this list. The source made the active and inactive calls. Unless noted, no rule for the calls is given here.

What is called inhibition is the change of the read-out against control, counted positive when it falls.

Calcium-dependent protein kinase 4 (Plasmodium falciparum (isolate 3D7)), sequence (Q8IBS5 whole entry, looked up): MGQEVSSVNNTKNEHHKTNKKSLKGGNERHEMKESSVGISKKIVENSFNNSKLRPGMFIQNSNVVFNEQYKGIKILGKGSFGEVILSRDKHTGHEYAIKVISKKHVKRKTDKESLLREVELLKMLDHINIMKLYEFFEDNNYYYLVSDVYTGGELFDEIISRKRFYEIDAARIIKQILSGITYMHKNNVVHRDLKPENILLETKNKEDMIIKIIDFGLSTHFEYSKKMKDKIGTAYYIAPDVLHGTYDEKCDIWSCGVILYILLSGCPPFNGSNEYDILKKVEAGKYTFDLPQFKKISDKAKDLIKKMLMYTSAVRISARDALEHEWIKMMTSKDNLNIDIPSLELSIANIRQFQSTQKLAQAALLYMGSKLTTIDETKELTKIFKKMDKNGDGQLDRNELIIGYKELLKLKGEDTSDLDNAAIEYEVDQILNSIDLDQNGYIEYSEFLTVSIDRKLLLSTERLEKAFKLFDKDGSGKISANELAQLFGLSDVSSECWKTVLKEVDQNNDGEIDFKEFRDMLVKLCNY
Plasmodium falciparum protein kinase 6 (PK6, PF3D7_1337100), sequence (Q8IDW1 1-305): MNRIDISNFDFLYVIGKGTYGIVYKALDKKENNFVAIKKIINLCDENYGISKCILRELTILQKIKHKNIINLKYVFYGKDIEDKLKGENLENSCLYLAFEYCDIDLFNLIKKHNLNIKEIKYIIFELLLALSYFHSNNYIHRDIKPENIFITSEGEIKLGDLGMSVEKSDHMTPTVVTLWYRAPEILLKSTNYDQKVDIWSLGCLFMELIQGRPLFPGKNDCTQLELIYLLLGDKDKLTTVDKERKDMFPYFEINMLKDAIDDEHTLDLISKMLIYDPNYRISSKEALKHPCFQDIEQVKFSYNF
L-lactate dehydrogenase (Plasmodium falciparum (isolate CDC / Honduras)), sequence (Q27743 whole entry, looked up): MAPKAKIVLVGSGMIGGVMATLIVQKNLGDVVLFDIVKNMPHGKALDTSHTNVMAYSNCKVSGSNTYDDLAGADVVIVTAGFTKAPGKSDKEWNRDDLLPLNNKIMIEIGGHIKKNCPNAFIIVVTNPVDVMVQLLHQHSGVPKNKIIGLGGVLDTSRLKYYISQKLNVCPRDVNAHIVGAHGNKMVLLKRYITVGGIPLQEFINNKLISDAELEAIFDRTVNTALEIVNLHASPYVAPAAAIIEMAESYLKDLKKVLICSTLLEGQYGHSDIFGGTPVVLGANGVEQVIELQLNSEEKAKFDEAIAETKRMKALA
Calcium-dependent protein kinase 1 (Plasmodium falciparum (isolate 3D7)), sequence (P62344 whole entry, looked up): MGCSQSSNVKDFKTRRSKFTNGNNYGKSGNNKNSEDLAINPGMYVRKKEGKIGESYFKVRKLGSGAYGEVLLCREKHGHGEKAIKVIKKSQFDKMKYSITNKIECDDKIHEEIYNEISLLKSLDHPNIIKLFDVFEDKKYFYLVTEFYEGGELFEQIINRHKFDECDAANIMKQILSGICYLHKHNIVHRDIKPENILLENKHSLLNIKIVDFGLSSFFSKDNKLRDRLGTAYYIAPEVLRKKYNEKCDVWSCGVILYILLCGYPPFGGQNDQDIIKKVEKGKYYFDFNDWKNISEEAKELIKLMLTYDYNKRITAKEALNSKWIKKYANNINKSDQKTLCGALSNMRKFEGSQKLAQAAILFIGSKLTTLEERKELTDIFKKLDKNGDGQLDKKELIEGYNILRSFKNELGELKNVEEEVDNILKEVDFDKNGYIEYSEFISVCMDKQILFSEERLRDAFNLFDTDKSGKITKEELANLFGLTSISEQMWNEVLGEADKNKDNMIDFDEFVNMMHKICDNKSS
Protein kinase 7 (PK7), Plasmodium falciparum 3D7 (PF3D7_0213400), sequence (Q7YTF7 1-343): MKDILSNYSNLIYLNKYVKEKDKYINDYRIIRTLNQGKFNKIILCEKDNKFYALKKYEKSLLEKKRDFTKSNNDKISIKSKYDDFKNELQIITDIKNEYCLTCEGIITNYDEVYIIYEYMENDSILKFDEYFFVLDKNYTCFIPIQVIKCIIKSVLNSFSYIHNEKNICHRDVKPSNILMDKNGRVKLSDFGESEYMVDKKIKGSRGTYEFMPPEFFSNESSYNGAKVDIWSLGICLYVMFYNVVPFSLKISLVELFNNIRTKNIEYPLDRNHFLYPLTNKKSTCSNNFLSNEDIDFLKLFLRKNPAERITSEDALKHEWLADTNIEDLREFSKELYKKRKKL

Turning to `CN1CCN(CC(=O)Nc2ccc(-c3cccc(-c4nc5ccc(F)cc5[nH]4)c3)cc2)CC1`, the growth inhibition in experiment [1] and in experiment [4] was 100% (active) in each case. The inhibition in experiment [2] was 18%; in experiment [3], 3%. The outcome in experiment [5], in experiment [6], in experiment [7] and in experiment [8] was inactive.

`CCOC(=O)c1cc(=O)c2ccc(OCC#N)cc2o1`: the growth inhibition is 86% (active) in experiment [1] and 88% (active) in experiment [4]. The inhibition in experiment [2] was 2%; in experiment [3] it was -6%. Further, the result in experiment [5], in experiment [6], in experiment [7] and in experiment [8] was inactive.

As to `FC(F)(F)c1ccc2nc(-c3ccc(-c4cccc(CNCCN5CCNCC5)c4)cc3)[nH]c2c1`, the growth inhibition in experiment [1] was 2%; in experiment [4] it was 92% (active). Also, the figures for the inhibition in experiment [2] and in experiment [3] were 13% and -1%, respectively. In addition, the outcome in experiment [5], in experiment [6], in experiment [7] and in experiment [8] was inactive.

For the compound `CCOc1ccc(NC(=O)c2cn3nc(-c4ccc(OCC)cc4)cc3nc2C2CCNCC2)cc1`, the results for the growth inhibition in experiment [1] and in experiment [4] were 39% and 102% (active), respectively. The inhibition in experiment [2] was 36%; in experiment [3], -11%. Besides, the outcome in experiment [5], in experiment [6], in experiment [7] and in experiment [8] was inactive.

As for `CC(C)CNCc1ccc(-c2ccccc2CNC2CCN(Cc3ccccc3)CC2)cc1`, the results for the growth inhibition in experiment [1] and in experiment [4] were 41% and 101% (active), respectively. Also, the inhibition in experiment [2] was 28%; in experiment [3] it was -3%. In addition, the result in experiment [5], in experiment [6], in experiment [7] and in experiment [8] was inactive.

As to `CC1=C(C(=O)OC(C)C)C(c2ccccc2Cl)C2=C(CC(c3ccccc3)CC2=O)N1` (stereo not given), the growth inhibition in experiment [1] is 84% (active); in experiment [4] it was 93% (active). Besides, the figures for the inhibition in experiment [2] and in experiment [3] were 15% and 1%, respectively. The outcome in experiment [5], in experiment [6], in experiment [7] and in experiment [8] was inactive.

For the compound `C=CCN1CCC(N(Cc2cccc(Oc3ccccc3)c2)C(=O)C(c2ccccc2)c2ccccc2)CC1`, the figures for the growth inhibition in experiment [1] and in experiment [4] were 79% (active) and 87% (active), respectively. Further, the results for the inhibition in experiment [2] and in experiment [3] were 7% and -5%, respectively. In addition, the outcome in experiment [5], in experiment [6], in experiment [7] and in experiment [8] was inactive.

Regarding `CCc1c(C(=O)NC2CCC(N3CCC(c4ccccc4C)CC3)CC2)[nH]c2ccc(OC)cc12` (stereo not given), the growth inhibition was 100% (active) in experiment [1] and 101% (active) in experiment [4]. Moreover, the inhibition is 78% (active) in experiment [2] and -1% in experiment [3]. For the same compound, the outcome in experiment [5], in experiment [6], in experiment [7] and in experiment [8] was inactive.

On to `CC(=O)Nc1cccc(C(=O)Nc2cccc(-c3ccc(-c4nc5c(C)cccc5[nH]4)s3)c2)c1`, for which the growth inhibition in experiment [1] is 26%; in experiment [4] it was 99% (active). Besides, the results for the inhibition in experiment [2] and in experiment [3] were 75% (active) and 4%, respectively. In addition, the result in experiment [5], in experiment [6], in experiment [7] and in experiment [8] was inactive.

For the compound `OCCN1CCN(Cc2cccc(-c3ccc(-c4nc5ccc(C(F)(F)F)cc5[nH]4)cc3)c2)CC1`, the values for the growth inhibition in experiment [1] and in experiment [4] were 85% (active) and 102% (active), respectively. The inhibition is 19% in experiment [2] and -2% in experiment [3]. Also, the outcome in experiment [5], in experiment [6], in experiment [7] and in experiment [8] was inactive.

On to `COc1ccc2nccc([C@@H](O)CN3CCC(NCc4cc5c(F)ccc(F)c5[nH]4)CC3)c2c1`, for which the growth inhibition in experiment [1] was 67% (active); in experiment [4], 100% (active). The figures for the inhibition in experiment [2] and in experiment [3] were 29% and 0%, respectively. In addition, the result in experiment [5], in experiment [6], in experiment [7] and in experiment [8] was inactive.

Take `COCCNCC(O)Cn1c2ccc(Cl)cc2c2cc(Cl)ccc21` (stereo not given): the growth inhibition was 74% (active) in experiment [1] and 95% (active) in experiment [4]. Besides, the figures for the inhibition in experiment [2] and in experiment [3] were 15% and 0%, respectively. Moreover, the result in experiment [5], in experiment [6], in experiment [7] and in experiment [8] was inactive.

For the compound `CCCNC[C@@H](O)[C@H](Cc1ccccc1)NC(=O)c1cc(NCC)cc(N2CCCC2=O)c1`, the results for the growth inhibition in experiment [1] and in experiment [4] were 76% (active) and 100% (active), respectively. Also, the values for the inhibition in experiment [2] and in experiment [3] were -9% and 1%, respectively. In addition, the outcome in experiment [5], in experiment [6], in experiment [7] and in experiment [8] was inactive.

For the compound `CC(C)(C)c1ccc(CNC(=O)c2ccc(-c3nc4ccc(Cl)cc4[nH]3)cc2)cc1`, the growth inhibition was 2% in experiment [1] and 93% (active) in experiment [4]. The results for the inhibition in experiment [2] and in experiment [3] were 14% and -2%, respectively. In addition, the outcome in experiment [5], in experiment [6], in experiment [7] and in experiment [8] was inactive.

For the compound `CCCc1cn2c3c(cc(C(=O)N[C@@H](Cc4ccccc4)[C@H](O)CNC4CCOCC4)cc13)N(CC)S(=O)(=O)CC2`, the growth inhibition in experiment [1] is 98% (active); in experiment [4], 97% (active). The inhibition in experiment [2] was 2%; in experiment [3], -2%. Moreover, the outcome in experiment [5], in experiment [6], in experiment [7] and in experiment [8] was inactive.

Regarding `CCN(CC)CCN(Cc1ccc(-c2ccc(C(F)(F)F)cc2)cc1)C(=O)Cn1c(CCc2cccc(C#N)c2)nc(=O)c2ccccc21`, the values for the growth inhibition in experiment [1] and in experiment [4] were 47% and 101% (active), respectively. Besides, the inhibition was 36% in experiment [2] and -1% in experiment [3]. In addition, the result in experiment [5], in experiment [6], in experiment [7] and in experiment [8] was inactive.

As for `CCOC(=O)NCCSC(C)(C)[C@H](NC(=O)[C@H](Cc1cc2ccccc2s1)[C@H](CC)N(O)C=O)C(=O)Nc1nccs1`, the growth inhibition in experiment [1] and in experiment [4] was 98% (active) throughout. Also, the results for the inhibition in experiment [2] and in experiment [3] were 11% and 1%, respectively. Moreover, the outcome in experiment [5], in experiment [6], in experiment [7] and in experiment [8] was inactive.

Turning to `COc1ccc(S(=O)(=O)NC2CCN(c3cc(C)nc(Nc4cccc(C#N)c4)n3)CC2)cc1`, the growth inhibition was 55% (active) in experiment [1] and 88% (active) in experiment [4]. For the same compound, the inhibition in experiment [2] was 9%; in experiment [3], -4%. Also, the outcome in experiment [5], in experiment [6], in experiment [7] and in experiment [8] was inactive.

As to `Cc1cc(N)c2cc(NC(=O)/C=C/c3ccccc3)ccc2n1`, the growth inhibition in experiment [1] is 68% (active); in experiment [4] it was 102% (active). The inhibition in experiment [2] was 20%; in experiment [3], 0%. Further, the result in experiment [5], in experiment [6], in experiment [7] and in experiment [8] was inactive.

With `Cc1c(F)cc(C(=O)NC2CC2)cc1-c1ccc2c(cnn2S(=O)(=O)c2ccc(C#N)cc2)c1`, the growth inhibition in experiment [1] was 92% (active); in experiment [4], 97% (active). Also, the inhibition was 17% in experiment [2] and 0% in experiment [3]. Moreover, the result in experiment [5], in experiment [6], in experiment [7] and in experiment [8] was inactive.
